Measurements taken from PubChem BioAssay (NCATS).
Records with an inconclusive call do not appear. Values without a mark were called inactive. Calls come from the whole dose curve; as a rule, active = well fitted curve in either direction with a large enough effect (not every such curve was filed as active); inconclusive = small, poorly fitted or top-dose-only effect, or another doubt; inactive = flat fitted curve, though single readings scatter.

experiment: AP1 Signaling Pathway (AID 357); conditions: ME-180 (cervical carcinoma) AP-1-bla reporter, EGF-induced, beta-lactamase ratio, 5 h; at 17.2 µM (top of the series) unless noted;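 note: ME-180 reporter cells stimulated with EGF at its EC50 level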
Procedure, shortened: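 First, ME-180 AP-1-bla cells were cultured overnight at 37 °C in low-serum Opti-MEM. Next, titrated compounds with EC50 EGF were incubated 5 hours. Finally, CCF4 was added for 2.5 hours and the 460/530 nm ratio recorded.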
% is set by controls: 0 for no effect and ±100 for the full control effect.

Row | Structure (SMILES) | activity change, negative = inhibition [%]
1 | COc1ccc2c(c1OC)C(=O)N1c3ccccc3C(=O)N(c3ccc(F)cc3)C21 (stereo not given) | -3.68
2 | CCc1nc2sc3c(c2c(=O)o1)CCCC3 | -11.3
3 | CCOC(=O)c1c(SC)nc(SC)c2c1CCC2 | -12.6
4 | Clc1ccc(-c2nnc3sc(Cc4cccs4)nn23)c(Cl)c1 | -25
5 | CN(C)c1nc(OCCOC(=O)Nc2ccc(Cl)cc2Cl)nc(N(C)C)n1 | -3.73
6 | CCc1nnc(NC(=O)CSc2nc(C)c3c(c2C#N)CCCC3)s1 | -12.7
7 | CCc1nnc(NC(=O)c2c(O)c3c([nH]c2=O)CCCC3)s1 | -9.97
8 | CC1(C)Cc2c(sc3c2C2=NCCN2C=N3)CO1 | 12.7
9 | CCC1CCCCN1c1nc(-c2cccc(OC)c2O)nc2ccccc12 (stereo not given) | -8.8
10 | N#Cc1c(N2CCOCC2)nc(N2CCCCC2)c2c1CCN(C1CCCCC1)C2 | -8.29
11 | c1ccc(C2Nc3ccccc3-c3nc4ccccc4n32)nc1 (stereo not given) | -3.28
12 | COc1ccc(Cn2c(N)c(C#N)c3nc4ccccc4nc32)cc1OC | -3.62
13 | Cc1nnc(NCc2n[nH]c(=O)c3ccccc23)c2ccccc12 | 29.7
14 | CCOC(=O)c1cc2c(=O)n3cccc(C)c3nc2n(CCc2ccccc2)c1=N | 9.31
15 | CCN(CC)CCNc1nc(-c2ccco2)c2c(c1C#N)CC(C)(C)OC2 | 12.8
16 | CCSc1nc2sc3c(c2c2nnc(SCC(=O)NCc4ccco4)n12)CCCC3 | -11.8
17 | COc1cc2c(C(=O)N3CCN(c4ccccc4)CC3)c(C)oc2cc1Br | 3.59
18 | CCN(CC)C(=O)CSc1nc2ccccc2c(=O)n1CC1CCCCC1 | -21.3
19 | COc1cccc(C(=O)OC2CCCN(C)C2)c1 (stereo not given) | -4.26
20 | Cc1nc(NS(=O)(=O)c2ccccc2)sc1NC(=O)OCCN(C)C | -8.74

Row | Structure (SMILES) | activity change, negative = inhibition [%]
21 | Cn1nnc2c(sc3nc(N4CCOCC4)c4c(c32)CCCC4)c1=O | -0.625
22 | C=CCSc1nnc2n(-c3ccccc3OC)c(=O)c3c4c(sc3n12)CCC4 | 7
23 | CN(CC(O)COc1ccc(OCC(O)CN(C)C2CCCCC2)cc1)C1CCCCC1 (stereo not given) | 11.3
24 | COC(=O)c1c(NC(=O)c2nn(C)cc2Cl)sc2c1CCCC2 | -24.3
25 | Cn1ccnc1C(O)c1ccc(OCc2ccccc2)cc1 (stereo not given) | -6.56
26 | O=C(NCc1cccnc1)/C(=N\O)c1ccccc1 | -8.53
27 | COc1ccc(OC)c2c1CCC2=O | -7.3
28 | CCOC(=O)c1[nH]c2ccc(F)cc2c1NC(=O)CCN1CCSCC1 | 0.77
29 | c1ccc2c(N3CCCCC3)nc(N3CCCCC3)nc2c1 | 21.1
30 | Cc1cccc(NC(=O)c2c(C)cc(=O)oc2C)n1 | -0.882
31 | OCCN(CCO)c1ncnc2c1sc1nc(N3CCOCC3)c3c(c12)CCCC3 | -27.6
32 | CC(=Nc1ccc(C)c(C)c1)C1=C(O)CCC1=O | 13.3
33 | CCCCN(CCCC)C(=O)CSc1nnc2n(C)c(=O)c3c4c(sc3n12)CCCC4 | -8.91
34 | COc1ccc(C2=CC(c3ccc(C)cc3)n3nnnc3N2)cc1 (stereo not given) | -20.8
35 | C=CCn1c(SCC#N)nc2c(c1=O)C(C)(C)Cc1ccccc1-2 | -2.85
36 | Cc1ccsc1C1NC(=O)c2c(sc3c2CCCC3)N1 (stereo not given) | -25.1
37 | COc1ccc(-n2c(SCC(N)=O)nc3sc4c(c3c2=O)CCN(C)C4)cc1 | -7.72
38 | C=CCNc1sc(C(=O)C2CC2)c(N)c1C#N | -5.75
39 | CCCSc1nc(N2CCOCC2)c2c(c1C#N)CCCC2 | 20.8
40 | O=C(CN1C(=O)c2ccccc2C1=O)NCc1ccccn1 | -3.27
